Records with an inconclusive call do not appear. Active and inactive are the calls of the source. Unless noted, the call rests on the fitted dose curve; in most records, active means well fitted curve in the direction sought with a large enough effect in the repeat runs; inconclusive means weak or mixed curves; inactive means no such curve, though single readings can be large; an effect the other way counts as inactive or inconclusive.
What was measured:
[1] = target: Estrogen receptor beta (Homo sapiens) (UniProt Q92731); experiment: qHTS assay to identify small molecule agonists of the estrogen receptor beta (ER-beta) signaling pathway (AID 1259377; active means well fitted activation curve with a large enough effect in the signal ratio in the repeat runs, not every such curve was filed as active; the % refers to the signal ratio)
Summary of the method: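 Agonist mode cell assay in GripTite HEK293T cells expressing an ER-beta fusion that drives beta-lactamase from an Upstream Activator Sequence; 16 hr compound exposure at 37C, then 2 h LiveBLAzer B/G FRET substrate at room temperature, fluorescence read-out.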

[2] = target: Estrogen receptor beta (Homo sapiens) (UniProt Q92731); experiment: qHTS assay to identify small molecule antagonists of the estrogen receptor beta (ER-beta) signaling pathway (AID 1259378; active means well fitted inhibition curve with a large enough effect in the signal ratio in the repeat runs, not every such curve was filed as active; the % refers to the signal ratio)
Summary of the method: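 ER-beta-UAS-bla HEK293T cells in 2% charcoal-stripped FBS medium treated with compound plus 1nM final 17-beta-estradiol for 16 hr at 37C. Beta-lactamase reporter read by FRET substrate fluorescence after 2 hours at room temperature.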

[3] = qHTS assay to identify small molecule agonists of the androgen receptor (AR) signaling pathway in the presence of an antagonist - cell viability counter screen (AID 1259379);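 further: MDA-kb2 human breast cancer cells carrying an MMTV luciferase reporter; series mostly up to about 92 µM; nearly all actives have a fitted effect of over 25% in size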
Summary of the method: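 In MDA-kb2 cells (human breast carcinoma, MMTV-luciferase), compounds at 15 concentrations plus 3.0uM nilutamide; 16 hr, 37C, 0% CO2; CellTiter-Fluor fluorescence read for viability.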

[4] = qHTS assay to identify small molecule agonists of the estrogen receptor beta (ER-beta) signaling pathway - cell viability counter screen (AID 1259380); further: nearly all actives have a fitted effect of over 30% in size
Summary of the method: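 Viability of ER-beta-UAS-bla HEK293T cells was determined by CellTiter-Glo luminescence following 16 hr treatment with test compounds at 37C.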

[5] = qHTS assay to identify small molecule antagonists of the estrogen receptor beta (ER-beta) signaling pathway - cell viability counter screen (AID 1259382); further: series mostly up to about 92 µM; nearly all actives have a fitted effect of over 55% in size
Summary of the method: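 Tox21 10K library tested in qHTS format on ER-beta-bla HEK293T cells stimulated with 1nM E2; 16 hr treatment at 37C. Same-well CellTiter-Glo luminescence served as the cell viability measure.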

[6] = qHTS assay to identify small molecule agonists or antagonists of the thyroid stimulating hormone receptor (TSHR) signaling pathway - wild type cell line counter screen (AID 1259384; calls by dose curve)
Summary of the method: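 Wild-type Hek293 cells, 800/well, 18 h at 37C, then compound with Ro20-1724 for 30 min RT. cAMP by HTRF (cAMP-d2/anti-cAMP cryptate), 1 h RT, fluorescence read. 15 concentrations, triplicates.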

[7] = target: Thyrotropin receptor (Homo sapiens) (UniProt P16473); experiment: qHTS assay to identify small molecule antagonists of the thyroid stimulating hormone receptor (TSHR) signaling pathway (AID 1259385; calls by dose curve; further: nearly all actives have a fitted effect of over 20% in size)
Summary of the method: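 TSHR-HEK293 cells (800/well) plated 18 h, then compounds with Ro20-1724 and TSH at 1.5 ng/mL final, 30 min at room temperature. cAMP quantified by HTRF (cAMP-d2/anti-cAMP-cryptate, 1 h); 15 concentrations in triplicate.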

[8] = qHTS assay to identify small molecule agonists of the estrogen receptor alpha (ER-alpha) signaling pathway in the presence of an antagonist - cell viability counter screen (AID 1259386);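 further: series mostly up to about 92 µM; cells exposed to compounds for 22 h at 37 °C before the viability read; nearly all actives have a fitted effect of over 30% in size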
Summary of the method: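 Fluorescent CellTiter-Fluor viability signal from VM7Luc4E2 cells, with the reagent added during the final hour of a 22hr compound exposure at 37C in the presence of 10.0nM ICI-182,780.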

[9] = target: Progesterone receptor (Homo sapiens) (UniProt P06401); experiment: qHTS assay to identify small molecule agonists of the progesterone receptor (PR) signaling pathway (AID 1346784; calls by dose curve; further: nearly all actives have a fitted effect of over 30% in size)
Summary of the method: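 Cells (PR-UAS-bla HEK 293T, GripTite) were plated in assay medium containing 2% charcoal-stripped FBS and incubated 6 hr. Test compounds in DMSO were added for 16 hr at 37C. FRET substrate was then loaded for 2 hr at room temperature before fluorescence reading.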

[10] = target: Progesterone receptor (Homo sapiens) (UniProt P06401); experiment: qHTS assay to identify small molecule antagonists of the progesterone receptor (PR) signaling pathway (AID 1346795; active means well fitted inhibition curve with a large enough effect in the signal ratio in the repeat runs, not every such curve was filed as active; the % refers to the signal ratio)
Summary of the method: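 Antagonist mode: compounds tested against 1 nM (final) promegestone stimulation in HEK293T cells expressing PR-UAS-bla reporter, 16 hr at 37C, 5% CO2; beta-lactamase activity detected via B/G FRET substrate after 2 hr at room temperature.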

[11] = qHTS assay to identify small molecule agonists of the progesterone receptor (PR) signaling pathway - cell viability counter screen (AID 1346799; calls by dose curve; further: nearly all actives have a fitted effect of over 45% in size)
Summary of the method: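 Cells (PR-UAS-bla HEK293T) are plated at 3,000/well in 2% charcoal-stripped FBS medium, rested 6 hr, dosed and incubated 16 hr at 37C. CellTiter-Glo is then added and luminescence measured after 30 min at room temperature.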

[12] = qHTS assay to identify small molecule agonists of the TGF-beta/Smad signaling pathway - cell viability counter screen (AID 1346829); further: top concentration of the series differs between compounds; nearly all actives have a fitted effect of over 45% in size
Summary of the method: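 Compound-treated SBE-bla HEK 293T cells (5 hr, 37 C) were assessed for viability with CellTiter-Glo in parallel with the reporter read.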

[13] = qHTS assay to identify small molecule agonists of the TGF-beta/Smad signaling pathway (AID 1346859; active means well fitted activation curve with a large enough effect in the signal ratio in the repeat runs, not every such curve was filed as active; the % refers to the signal ratio; further: series mostly up to about 77 µM)
Summary of the method: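 Reporter line: HEK 293T with stably integrated SBE-controlled beta-lactamase. Compound exposure lasts 5 hr at 37 C and 5% CO2; substrate loading follows for 2 hr at room temperature, with emission read at 460 and 530 nm.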

[14] = Human pregnane X receptor (PXR) small molecule agonists, qHTS cell viability counter screen (AID 1346977); further: nearly all actives have a fitted effect of over 50% in size
Summary of the method: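 Cytotoxicity counter screen run in the same wells as the PXR luciferase assay, using PXR-Luc HepG2 cells in charcoal-stripped serum medium. Viability: CellTiter-Fluor fluorescence after 24hr compound treatment.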

[15] = qHTS assay to identify small molecule antagonists of the TGF-beta/Smad signaling pathway - cell viability counter screen (AID 1346824); further: nearly all actives have a fitted effect of over 50% in size
Summary of the method: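 SBE-bla HEK 293T cells, incubated overnight, then compound plus 0.25 ng/mL TGF-beta1 (stock added) for 5 hr at 37 C. Viability was read in the same wells by CellTiter-Glo luminescence after 30 min at room temperature.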

[16] = target: Thyrotropin-releasing hormone receptor (Homo sapiens) (UniProt P34981); experiment: qHTS assay to identify small molecule antagonists of the thyrotropin-releasing hormone receptor (TRHR) signaling pathway (AID 1346877; active means well fitted inhibition curve with a large enough effect in the repeat runs, not every such curve was filed as active; further: series mostly up to about 51 µM)
Summary of the method: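 In this cell-based calcium flux format, HEK293 cells expressing TRHR received test compound for 5 min before the agonist TRH (1 nM final). Dye loading lasted 2 h at 37 °C.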

[17] = target: Thyrotropin-releasing hormone receptor (Homo sapiens) (UniProt P34981); experiment: qHTS assay to identify small molecule agonists of the thyrotropin-releasing hormone receptor (TRHR) signaling pathway (AID 1346891; calls by dose curve; further: series mostly up to about 58 µM)
Summary of the method: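 Cells: TRHR-Hek293, seeded and incubated 18 h. Dye loading: 2 h at 37 °C. Compound added from DMSO stock by pin tool. Read-out: kinetic calcium fluorescence over 3 min.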

[18] = qHTS assay to identify small molecule antagonists of the progesterone receptor (PR) signaling pathway - cell viability counter screen (AID 1346798); further: series mostly up to about 92 µM; nearly all actives have a fitted effect of over 50% in size
Summary of the method: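 Counter screen for cytotoxicity: viability of PR-UAS-bla HEK293T cells was measured with CellTiter-Glo luminescence following 16 hr compound exposure in the presence of R5020.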

[19] = target: Estrogen receptor (Homo sapiens) (UniProt P03372); experiment: qHTS assay to identify small molecule agonists of the estrogen receptor alpha (ER-alpha) signaling pathway in the presence of an antagonist (AID 1259383; calls by dose curve; further: top concentration of the series differs between compounds; nearly all actives have a fitted effect of over 15% in size)
Summary of the method: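 In VM7Luc4E2 cells, 4,000 per well, compounds at 15 concentrations were co-incubated 22hr at 37C with 10.0nM final ICI-182,780. Luminescence from the stably transfected 4×ERE-luciferase reporter was recorded 30min after ONE-Glo addition.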

Measured: Potency

Sequence of Estrogen receptor beta (Homo sapiens) (Q92731 whole entry, looked up, the tested form may be a part): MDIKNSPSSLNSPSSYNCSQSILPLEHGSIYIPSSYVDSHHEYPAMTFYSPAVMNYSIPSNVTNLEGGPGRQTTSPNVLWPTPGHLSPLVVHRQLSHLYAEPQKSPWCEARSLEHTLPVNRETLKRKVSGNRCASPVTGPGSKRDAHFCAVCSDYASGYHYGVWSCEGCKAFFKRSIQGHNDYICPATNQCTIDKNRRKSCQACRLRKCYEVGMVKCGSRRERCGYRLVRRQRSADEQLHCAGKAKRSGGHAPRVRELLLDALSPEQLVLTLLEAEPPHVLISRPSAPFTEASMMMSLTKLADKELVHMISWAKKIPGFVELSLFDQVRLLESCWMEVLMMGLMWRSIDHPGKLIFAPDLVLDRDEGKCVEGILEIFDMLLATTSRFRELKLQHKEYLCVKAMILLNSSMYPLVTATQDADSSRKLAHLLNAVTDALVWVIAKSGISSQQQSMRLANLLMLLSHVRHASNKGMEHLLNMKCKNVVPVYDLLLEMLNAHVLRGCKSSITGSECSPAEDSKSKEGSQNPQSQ
Sequence of Progesterone receptor (Homo sapiens) (P06401 whole entry, looked up): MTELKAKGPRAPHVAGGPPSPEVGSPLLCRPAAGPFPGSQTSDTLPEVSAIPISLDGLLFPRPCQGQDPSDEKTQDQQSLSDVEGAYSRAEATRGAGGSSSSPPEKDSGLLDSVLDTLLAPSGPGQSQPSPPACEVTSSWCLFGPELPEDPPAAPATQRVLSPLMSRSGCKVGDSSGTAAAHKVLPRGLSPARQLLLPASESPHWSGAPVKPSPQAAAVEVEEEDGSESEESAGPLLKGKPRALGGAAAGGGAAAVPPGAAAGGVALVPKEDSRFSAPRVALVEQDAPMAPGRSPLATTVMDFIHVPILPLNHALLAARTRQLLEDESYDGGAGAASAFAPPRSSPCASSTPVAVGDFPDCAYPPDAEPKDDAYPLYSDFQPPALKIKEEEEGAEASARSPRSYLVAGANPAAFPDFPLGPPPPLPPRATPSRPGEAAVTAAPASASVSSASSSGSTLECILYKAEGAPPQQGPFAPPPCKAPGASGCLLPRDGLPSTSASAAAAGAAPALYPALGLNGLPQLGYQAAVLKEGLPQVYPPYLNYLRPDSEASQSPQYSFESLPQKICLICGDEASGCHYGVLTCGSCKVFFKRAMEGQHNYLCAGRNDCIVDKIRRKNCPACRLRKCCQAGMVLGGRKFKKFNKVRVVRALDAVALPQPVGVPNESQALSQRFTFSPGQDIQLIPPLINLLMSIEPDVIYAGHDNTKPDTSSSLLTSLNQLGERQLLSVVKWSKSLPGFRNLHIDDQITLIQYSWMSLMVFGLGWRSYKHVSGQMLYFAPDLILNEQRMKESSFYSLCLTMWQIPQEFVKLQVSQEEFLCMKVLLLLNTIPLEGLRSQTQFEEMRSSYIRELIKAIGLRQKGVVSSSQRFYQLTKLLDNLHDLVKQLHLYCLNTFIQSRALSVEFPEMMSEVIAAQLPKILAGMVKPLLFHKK
Sequence of Thyrotropin-releasing hormone receptor (Homo sapiens) (P34981 whole entry, looked up): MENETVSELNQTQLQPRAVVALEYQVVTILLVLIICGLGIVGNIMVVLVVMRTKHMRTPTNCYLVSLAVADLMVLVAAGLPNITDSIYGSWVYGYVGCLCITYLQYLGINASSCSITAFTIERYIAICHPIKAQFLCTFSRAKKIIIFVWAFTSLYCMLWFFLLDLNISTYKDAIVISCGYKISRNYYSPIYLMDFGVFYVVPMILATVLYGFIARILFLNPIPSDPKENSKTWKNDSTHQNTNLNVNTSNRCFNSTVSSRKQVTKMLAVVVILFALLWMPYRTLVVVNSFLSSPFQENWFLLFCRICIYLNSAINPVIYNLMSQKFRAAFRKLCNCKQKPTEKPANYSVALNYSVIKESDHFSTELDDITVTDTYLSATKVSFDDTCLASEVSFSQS
Sequence of Thyrotropin receptor (Homo sapiens) (P16473 whole entry, looked up): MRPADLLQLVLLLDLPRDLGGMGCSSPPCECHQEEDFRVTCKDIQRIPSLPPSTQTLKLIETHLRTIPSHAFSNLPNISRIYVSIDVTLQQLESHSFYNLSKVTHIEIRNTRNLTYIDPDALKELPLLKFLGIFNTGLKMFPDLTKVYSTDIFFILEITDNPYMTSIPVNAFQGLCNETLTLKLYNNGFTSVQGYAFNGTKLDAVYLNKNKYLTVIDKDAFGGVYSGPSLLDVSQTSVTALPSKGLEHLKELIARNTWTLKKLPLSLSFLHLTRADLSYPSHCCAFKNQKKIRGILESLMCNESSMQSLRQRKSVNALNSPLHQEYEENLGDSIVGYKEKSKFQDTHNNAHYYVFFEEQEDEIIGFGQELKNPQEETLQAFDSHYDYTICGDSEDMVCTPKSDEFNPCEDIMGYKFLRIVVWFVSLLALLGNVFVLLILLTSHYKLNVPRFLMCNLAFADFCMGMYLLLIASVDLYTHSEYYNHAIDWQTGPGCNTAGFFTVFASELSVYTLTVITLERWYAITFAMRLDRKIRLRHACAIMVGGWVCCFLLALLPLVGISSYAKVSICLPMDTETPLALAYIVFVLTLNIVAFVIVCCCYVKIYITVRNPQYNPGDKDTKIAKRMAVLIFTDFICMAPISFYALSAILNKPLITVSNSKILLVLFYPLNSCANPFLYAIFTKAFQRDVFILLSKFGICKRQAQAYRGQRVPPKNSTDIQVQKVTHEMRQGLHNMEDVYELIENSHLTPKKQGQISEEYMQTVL
Sequence of Estrogen receptor (Homo sapiens) (P03372 whole entry, looked up): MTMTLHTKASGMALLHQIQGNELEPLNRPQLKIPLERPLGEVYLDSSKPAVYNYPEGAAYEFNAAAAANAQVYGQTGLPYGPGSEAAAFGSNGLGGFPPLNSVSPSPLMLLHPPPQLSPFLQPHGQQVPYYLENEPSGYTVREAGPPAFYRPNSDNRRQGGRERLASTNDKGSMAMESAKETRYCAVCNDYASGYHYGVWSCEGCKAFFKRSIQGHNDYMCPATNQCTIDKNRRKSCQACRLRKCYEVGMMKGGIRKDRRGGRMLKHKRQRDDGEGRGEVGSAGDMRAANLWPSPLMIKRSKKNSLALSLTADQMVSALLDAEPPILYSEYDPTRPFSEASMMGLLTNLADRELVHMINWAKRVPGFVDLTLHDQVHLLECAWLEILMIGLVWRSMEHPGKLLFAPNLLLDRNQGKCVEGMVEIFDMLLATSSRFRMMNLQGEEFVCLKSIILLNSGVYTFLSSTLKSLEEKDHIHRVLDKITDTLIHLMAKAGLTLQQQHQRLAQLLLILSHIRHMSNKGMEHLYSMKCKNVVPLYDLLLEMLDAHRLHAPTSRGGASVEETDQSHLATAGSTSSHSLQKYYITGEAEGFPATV

C[C@H]1[C@H](NC(=O)/C(=N/OC(C)(C)C(=O)O)c2csc(N)n2)C(=O)N1S(=O)(=O)O (stereo in doubt)
not listed: [15] | [16] | [17] | [18] | [19]
inactive: all other assays above

O=C1NC(=O)C2CC=CCC12 (stereo unspecified)
not listed: [7] | [8] | [10] | [12] | [18] | [19]
inactive: all other assays above

CN1CCC(=C2c3ccccc3CCc3cccnc32)CC1
not listed: [6] | [8] | [10] | [13] | [14] | [19]
inactive: all other assays above

C1CCC2=NCCCN2CC1
not listed: [16] | [17] | [19]
inactive: all other assays above

CN1CC(=O)N/C1=N/C(=O)Nc1cccc(Cl)c1
not listed: [8] | [19]
inactive: all other assays above

OCCc1ccccn1
not listed: [6] | [7] | [18] | [19]
inactive: all other assays above

CC(C)CC(C)(N)C#N (stereo unspecified)
not listed: [6] | [18] | [19]
inactive: all other assays above

CCN1CCOCC1
not listed: [6] | [7] | [12] | [19]
inactive: all other assays above

[K+]
not listed: [4] | [14]
inactive: all other assays above

— PubChem BioAssay (Tox21)
